Source: PubChem BioAssay (The Scripps Research Institute Molecular Screening Center)
Rin1-Abl PPI inh: inhibitors of Rin1-Abl protein binding, primary screen, biochemical, TR-FRET. Tyrosine-protein kinase ABL1 (Homo sapiens) + Ras and Rab interactor 1 (Homo sapiens), …. inhibition, % at 7.35 µM. 360,000 tested, 0.4% active. AID 588664, 2011; in the data active means inhibition above about 5%, passing the limit was not always enough
TCR-CD3 inh: inhibitors of human TCR-CD3 interaction, primary screen, biochemical, fluorescence, TAMRA-labeled TCR probe | T-cell receptor (TCR) | inhibition, % at 9.4 µM | 360,000 tested, 0.37% active;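 further: recombinant mutant TCR 2C K166C tagged with TAMRA read by polarization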
UHRF1 binding: UHRF1 methylated DNA binding inhibitors, primary screen, counter-screen for MBD2 inhibitor project, biochemical, TR-FRET, human UHRF1, single concentration; E3 ubiquitin-protein ligase UHRF1 (Homo sapiens), Q96T88; UHRF1 binding to methylated oligo; inhibition, % at 4.4 µM; 370,000 tested, 0.75% active; in the data active means inhibition above about 21%;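 further: UHRF1 SRA domain binding a hemimethylated CpG hairpin DNA probe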
Target sequence (Q96T88 whole entry, looked up, the tested form may be a part): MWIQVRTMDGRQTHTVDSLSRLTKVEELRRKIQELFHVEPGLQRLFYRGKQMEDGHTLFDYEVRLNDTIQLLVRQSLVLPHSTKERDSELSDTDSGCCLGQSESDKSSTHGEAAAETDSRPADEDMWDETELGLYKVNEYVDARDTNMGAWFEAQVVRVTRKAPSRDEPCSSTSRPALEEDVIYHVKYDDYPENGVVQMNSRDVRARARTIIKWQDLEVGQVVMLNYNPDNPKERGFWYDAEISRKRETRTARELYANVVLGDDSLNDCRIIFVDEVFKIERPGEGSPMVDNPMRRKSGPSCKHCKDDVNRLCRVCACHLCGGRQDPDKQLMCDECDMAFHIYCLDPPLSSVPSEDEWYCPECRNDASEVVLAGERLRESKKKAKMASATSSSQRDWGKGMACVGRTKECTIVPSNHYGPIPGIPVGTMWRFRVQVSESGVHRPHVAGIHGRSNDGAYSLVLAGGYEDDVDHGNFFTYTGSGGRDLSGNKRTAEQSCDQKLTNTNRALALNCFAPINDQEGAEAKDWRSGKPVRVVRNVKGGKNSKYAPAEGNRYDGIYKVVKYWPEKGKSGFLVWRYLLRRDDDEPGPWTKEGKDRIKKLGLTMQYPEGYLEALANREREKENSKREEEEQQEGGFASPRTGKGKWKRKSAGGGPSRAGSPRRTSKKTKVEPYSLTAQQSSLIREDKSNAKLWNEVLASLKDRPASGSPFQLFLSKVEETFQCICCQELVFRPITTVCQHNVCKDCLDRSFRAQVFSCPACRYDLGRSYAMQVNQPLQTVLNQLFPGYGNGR
LEDGF integ inh: blockers of LEDGF/p75-dependent integrase strand transfer – biochemical, TR-FRET, high throughput, primary screen. inhibition, % at 3.7 µM. TR-FRET IN-LEDGF/p75 DNA integration, Eu/Cy5. 370,000 tested, 0.64% active. HIV-1 integrase (with human LEDGF/p75);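 active means inhibition above the screen-wide mean plus 3 SD, cut at about 13% in these data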;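 further: signal is the Cy5 over europium emission ratio at 671 and 618 nm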
MBD2 DNA inh: inhibitors of MBD2 binding to methylated DNA, primary screen, biochemical, TR-FRET, DNA-binding domain, human; Methyl-CpG-binding domain protein 2 (Homo sapiens), Q9UBB5; MBD2 binding to methylated oligonucleotide; inhibition, % at 4.4 µM; 370,000 tested, 0.31% active; AID 686964, 2013; in the data active means inhibition above about 13%
BSA TAMRA ctr: compounds interfering with TAMRA-BSA probe, counter-screen for TCR-CD3 interaction inhibitor project, biochemical, fluorescence, TAMRA-labeled BSA. inhibition, % at 9.4 µM. TAMRA-labeled BSA probe fluorescence counterscreen. shares compounds with TCR-CD3 inh. 1,200 tested, 10% active; in the data active means inhibition above about 23%
TCR-CD3 inh conf: TCR-CD3 interaction inhibitors, retest, confirmation, biochemical, fluorescence, TAMRA-labeled TCR probe; shares compounds with TCR-CD3 inh; 1,200 tested, 48% active; inhibition, % at 9.4 µM; TAMRA-labeled TCR probe fluorescence binding assay
Numbers stand for hits; . = inactive; / = not tested or not shown; ! = not active in a repeat. A selection: hits, their analogues and other compounds. The true share with any hit is near 2%. Unless noted, no stated cut-off is given here; in the data, active means inhibition above about 19%; inactive means the rest.

SMILES	Rin1-Abl PPI inh	TCR-CD3 inh	UHRF1 binding	LEDGF integ inh	MBD2 DNA inh	BSA TAMRA ctr	TCR-CD3 inh conf
Cc1ccc(CN(C)C(=O)c2cccc(S(=O)(=O)N3CCCC3)c2)cc1	.	.	.	.	.	/	/
Cc1cc(C(=O)N/N=C/c2cc(Br)cc([N+](=O)[O-])c2O)c2ccccc2n1	.	40.7	.	.	.	.	42.7
O=C(COC(=O)c1cc(-c2cccs2)nn1-c1ccccc1)Nc1ccc(F)c([N+](=O)[O-])c1	.	21.1	.	.	.	.	.
CC(=O)c1cccc(NC(=O)CSc2ccc(-c3ccco3)nn2)c1	.	25.6	.	.	.	.	.
O=C(COC(=O)COc1ccccc1)Nc1ncc(Cl)cc1Cl	.	.	.	.	.	/	/
COc1ccc(C(=O)NNC(=S)NC(=O)c2cccc([N+](=O)[O-])c2)cc1	.	20.6	.	.	.	.	28.5
O=C(N/N=C/c1ccncc1)c1cc([N+](=O)[O-])cc([N+](=O)[O-])c1O	.	38	.	.	.	.	48
CC1CC(C)CN(CCC(=O)Nc2ccc(Br)cc2)C1 (stereo not drawn)	.	.	.	.	.	/	/
CCCN(S(=O)(=O)c1ccccc1F)S(=O)(=O)c1ccccc1Br	.	.	.	.	.	/	/
COc1ccccc1CC1CC(=O)N(c2cccc(Cl)c2C)C1=O (stereo not drawn)	.	19.2	.	.	.	.	.
COCCNC(=O)c1oc2ccc3c(c2c1C)C(O)CC(C)(C)O3 (stereo not drawn)	.	.	.	.	.	/	/
O=C(OCc1ccccc1)c1ccc(Br)o1	.	48.2	.	.	.	.	.
O=C(NCc1ccc(F)cc1)C1CC(=O)N(C2CCCCC2)C1 (stereo not drawn)	.	.	.	.	.	/	/
O=C(N/N=C/c1ccncc1)c1cc2ccccc2cc1O	.	.	.	.	.	/	/
CCc1ccc(NC(=O)CSc2ccc(-c3ccco3)nn2)cc1	.	.	.	.	.	/	/
Cn1ccc2c(N3CCCCCCC3)cc3c(c21)C1CCC3O1 (stereo not drawn)	.	91	.	.	.	.	.
COc1ccccc1CN1CC(C(=O)N2CCC(C(=O)c3ccccc3)CC2)CCC1=O (stereo not drawn)	.	.	.	.	.	/	/
CCc1cc(Cl)c(OC)c(C(=O)NC[C@@H]2CCCN2CC)c1O	.	29!	.	.	.	.	.
O=C(NNC(=O)c1ccccc1OCc1ccccc1)c1ccccc1O	.	33	.	.	.	.	19
O=C(Nc1cccc(S(=O)(=O)NC2=NCCC2)c1)c1cc(-c2ccco2)nc2ccccc12	.	23.4	30.4	16.9	24.5	.	32.3
COc1cccc(NC(=O)CN(C)C(=O)CCCc2nc3ccccc3s2)c1	.	.	.	.	.	/	/
Cc1csc(=O)n1CCC(=O)OCC(=O)NNC(=O)c1ccccc1	.	.	.	.	.	/	/
Cc1cccc(-n2c(O)c(C=Nc3cc(O)ccc3C)c3ccccc3c2=O)n1	.	37	.	.	.	.	.
O=C(Nc1ccc2oc(-c3cccnc3)nc2c1)c1ccc2c(c1)OCCO2	.	27	.	.	.	.	.
O=C(NC(C(=O)N/N=C/c1cc([N+](=O)[O-])ccc1O)c1n[nH]c(=O)c2ccccc12)c1ccccc1 (stereo not drawn)	.	29	.	.	.	.	38
SMILES	Rin1-Abl PPI inh	TCR-CD3 inh	UHRF1 binding	LEDGF integ inh	MBD2 DNA inh	BSA TAMRA ctr	TCR-CD3 inh conf
CCCCc1c(-c2ccccc2OC)ncn1C1CCCCC1	/	20.8	.	.	.	.	.
O=C(O)C1CC=CCC1C(=O)N1CCN(c2nc(-c3ccccc3Cl)c3cc(Br)ccc3n2)CC1 (stereo not drawn)	.	52	.	.	.	.	.
C[C@@H]1CN([C@H](C)CO)C(=O)c2cc(NC(=O)Nc3ccc(C(F)(F)F)cc3)ccc2O[C@H]1CN(C)S(=O)(=O)c1cccs1	.	43.1	.	.	.	.	23.1
Cc1ccc(C(=O)NCCCN2CCOCC2)c(Cl)c1	.	.	.	.	.	/	/
CCC(C)(C)NC(=O)Cc1ccc(Cl)cc1	.	33.0	.	.	.	.	.
O=C1C2C3C=CC(CC3)C2C(=O)N1c1ccc(F)cc1 (stereo not drawn)	.	.	.	.	.	/	/
CC1=NN(C(=O)c2ccccc2)C(O)(c2ccc(Br)cc2)C1 (stereo not drawn)	.	24	.	.	.	.	25
O=C(CCC(=O)c1cccs1)NNC(=O)c1ccccc1O	.	48	.	.	.	.	28
COc1ccccc1NC(=O)c1ccc(NC(=O)CN2CCN(C(=O)c3ccco3)CC2)cc1	.	.	.	.	.	/	/
Cc1cc(C(=O)N/N=C/c2cccc([N+](=O)[O-])c2O)n[nH]1	.	29.3	.	.	.	.	.
Cc1ccc(SCc2cc(=O)[nH]c(N3CCOCC3)n2)cc1	.	19.4	.	.	.	.	.
Cc1ccc(C(=O)NCCCC(=O)O)o1	.	41.5	.	.	.	.	.
O=c1[nH]cnc2c1ncn2[C@@H]1O[C@H](COS(=O)(=O)O)[C@@H](O)[C@H]1O	.	.	.	.	.	/	/
COc1cc2[nH]c(=O)n3nc(-c4ccccc4)nc3c2cc1OC	.	/	/	/	/	/	/
O=C(CCS(=O)(=O)c1ccccc1)Nc1ccc(Cl)cn1	.	.	.	.	.	/	/
O=C1CN(c2ccccc2)C(=S)N1C(=O)c1ccccc1	.	.	.	.	.	/	/
CCOc1cc(/C=N/NC(=O)COc2ccc(Cl)cc2)ccc1OS(=O)(=O)c1ccccc1	.	28	.	.	.	24	35
CC(NC(=O)COC(=O)CCN1C(=O)C2CC=CCC2C1=O)c1ccc(Br)cc1 (stereo not drawn)	.	.	.	.	.	/	/
Cc1c(OC(C(=O)O)c2ccccc2)ccc2c1oc(=O)c1ccccc12 (stereo not drawn)	.	19	.	.	.	.	.
CCOC(=O)N1CCN(C(=O)C[C@H]2C[C@@]3(C(=O)OC)C(=C[C@H](COCc4ccccc4)O[C@@H]3C)N(Cc3ccc4c(c3)OCO4)C2=O)CC1	/	.	.	.	.	/	/
COc1ccc(-c2[nH]ncc2/C=N/NC(=O)c2ccncc2)c(OC)c1	.	.	.	.	.	/	/
